About 690 (0.19%) of roughly 360,000 compounds were called active. The sample holds actives, similar compounds and a random draw of the others, so the mix is not that of the screen. Unmarked numbers belong to inactive results.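 How the source made its calls: active means fluorescence ratio to DMSO below 75%, the collection mean minus 3 SD; inconclusive means too few cells collected in the well; inactive means the rest.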

In the assay the target is ATP-binding cassette sub-family B member 6 (Homo sapiens) (UniProt Q9NP58). Briefly: blockers of ABCB6-driven porphyrin uptake – K562-ABCB6 cells, flow cytometry, MLPCN library, primary screen (AID 602162).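 Further: signal is porphyrin accumulated inside mitochondria; 100% equals median channel fluorescence of DMSO control wells; lower ratio means ABCB6 inhibition with less porphyrin fluorescence.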 Conditions: K562-ABCB6 porphyrin accumulation, 1 h, at 10 µM, hits give low values. Background: In flow cytometry, cells or beads pass a laser one at a time.
Sequence of ATP-binding cassette sub-family B member 6 (Homo sapiens) (Q9NP58 whole entry, looked up): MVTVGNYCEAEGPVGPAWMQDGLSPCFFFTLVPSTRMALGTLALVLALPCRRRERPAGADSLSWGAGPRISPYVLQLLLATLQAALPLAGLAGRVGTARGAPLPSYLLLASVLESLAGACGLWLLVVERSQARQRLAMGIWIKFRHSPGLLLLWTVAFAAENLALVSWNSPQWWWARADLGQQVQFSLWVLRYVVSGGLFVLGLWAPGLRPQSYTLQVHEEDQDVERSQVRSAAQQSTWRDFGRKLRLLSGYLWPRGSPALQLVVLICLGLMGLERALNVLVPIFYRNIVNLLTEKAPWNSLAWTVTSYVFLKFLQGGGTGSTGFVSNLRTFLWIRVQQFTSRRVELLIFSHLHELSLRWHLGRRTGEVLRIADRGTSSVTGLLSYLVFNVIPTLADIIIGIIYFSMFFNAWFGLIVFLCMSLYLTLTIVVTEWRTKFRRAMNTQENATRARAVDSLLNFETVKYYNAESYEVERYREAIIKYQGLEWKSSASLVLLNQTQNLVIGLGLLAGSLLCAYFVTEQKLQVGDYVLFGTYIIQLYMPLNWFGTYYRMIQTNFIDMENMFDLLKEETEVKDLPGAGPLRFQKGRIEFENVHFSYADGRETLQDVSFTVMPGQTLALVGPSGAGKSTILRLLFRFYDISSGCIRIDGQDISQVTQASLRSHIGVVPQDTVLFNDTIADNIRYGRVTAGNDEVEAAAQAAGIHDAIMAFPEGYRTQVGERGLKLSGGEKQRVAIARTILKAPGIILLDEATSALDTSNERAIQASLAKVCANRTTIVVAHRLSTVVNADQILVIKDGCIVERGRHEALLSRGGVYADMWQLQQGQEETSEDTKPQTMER
Consider `O=C(CC(c1ccccc1)c1cc(Cl)ccc1O)NCCN1CCOCC1` (stereo unspecified), for which the fluorescence ratio to DMSO was 91%.

In the case of `CC1(C(=O)Nc2ccc3c(c2)OCCO3)CCN1C(=O)Cc1cc(F)ccc1F` (stereo unspecified), the fluorescence ratio to DMSO is 100%.

For `Cn1ncc2c(Nc3cccc4ccccc34)ncnc21`, the fluorescence ratio to DMSO was 85%.

As to `OCCC1CN(Cc2cccc(O)c2)CCN1CCc1ccccc1` (stereo unspecified), the fluorescence ratio to DMSO is 93%.

`CCOC(=O)CSc1nc(N2CCOCC2)c2c(c1C#N)CC(C(C)C)OC2` (stereo unspecified): the fluorescence ratio to DMSO is 97%.

`COc1ccc(NC(=O)/C(Cl)=C(/Cl)S(=O)Cc2ccc(C)cc2)cn1` (stereo unspecified): the fluorescence ratio to DMSO is 19% (active).

Turning to `CCC(c1nnnn1-c1ccc2c(c1)OCCO2)N1CCN(c2ccc(C(F)(F)F)cn2)CC1` (stereo unspecified), the fluorescence ratio to DMSO was 99%.

Consider `O=C(O)c1ccn(COc2ccc(Br)cc2)n1`, for which the fluorescence ratio to DMSO was 95%.

`O=C(CSc1nnc(C2CC2)n1Cc1ccccc1)Nc1cccnc1Cl`: the fluorescence ratio to DMSO is 85%.

On to `O=C(CSc1nncs1)NC1CCCc2ccccc21` (stereo unspecified), for which the fluorescence ratio to DMSO was 104%.

Regarding `CC(=O)Nc1ccccc1C(=O)C(=O)Nc1ccc(F)cc1`, the fluorescence ratio to DMSO is 104%.

`O=C(/C=C/c1ccccc1)Oc1coc(CSc2ncccn2)cc1=O`: the fluorescence ratio to DMSO was 104%.

Consider `Cc1cccc(C(=O)Nc2ccc(Oc3cnccn3)cc2)c1`, for which the fluorescence ratio to DMSO is 98%.

Consider `CC(CC(=O)Nc1ccccc1)n1ccnc1` (stereo unspecified), for which the fluorescence ratio to DMSO is 96%.

For `O=C(NCc1cccs1)C(=O)NCC1OCCCN1S(=O)(=O)c1ccc(F)cc1` (stereo unspecified), the fluorescence ratio to DMSO was 103%.

As to `COc1ccccc1C(=O)C(O)c1ccccc1OC` (stereo unspecified), the fluorescence ratio to DMSO was 73% (active).

For `CCOC(=O)[C@]12CCC=C1N(Cc1ccco1)C(=O)[C@H](CC(=O)NCc1cccc(C(F)(F)F)c1)C2`, the fluorescence ratio to DMSO was 107%.

As for `O=c1ccc2cc(S(=O)(=O)N3CCN(c4ccccc4)CC3)ccc2o1`, the fluorescence ratio to DMSO was 98%.

For `Nc1nc(COC(=O)CCC(=O)c2ccc(Cl)cc2)nc(Nc2ccccc2)n1`, the fluorescence ratio to DMSO is 94%.

Turning to `CC(C)C[C@H](NC(=O)[C@@H]1O[C@H]1C(=O)O)C(=O)NCCCCN=C(N)N`, the fluorescence ratio to DMSO was 94%.

Turning to `Nc1nc(SCc2cccc(Br)c2)n[nH]1`, the fluorescence ratio to DMSO was 98%.

With `O=C(CSc1nc2ncccc2[nH]1)Nc1ccc2c(c1)OCCO2`, the fluorescence ratio to DMSO is 103%.

For `COc1ccc(C(=O)NC2CC2)cc1OC1CCN(C/C=C/c2ccccc2)CC1`, the fluorescence ratio to DMSO was 95%.

In the case of `O=C(CSc1nnc(SCc2ccc(Cl)cc2)s1)N/N=C/c1ccccc1Cl`, the fluorescence ratio to DMSO is 115%.

Take `CS(=O)(=O)N(CC(=O)N1CCN(c2ccc(F)cc2)CC1)C1CCCCC1`: the fluorescence ratio to DMSO was 94%.

For `O=C(Cc1cccs1)NCc1cccc(C(F)(F)F)c1`, the fluorescence ratio to DMSO was 68% (active).

In the case of `CCn1c(SCC(=O)Nc2ccc3c(c2)OCCO3)nnc1C(C)C`, the fluorescence ratio to DMSO is 88%.

Consider `COc1ccc(-c2cnc(SCCNC(=O)c3ccc4c(c3)OCO4)[nH]2)cc1`, for which the fluorescence ratio to DMSO is 98%.

In the case of `O=C(Nc1ccccc1Cl)/C(Cl)=C(\Cl)S(=O)c1ccccc1` (stereo unspecified), the fluorescence ratio to DMSO was 43% (active).

Take `Cc1ccc(SCCC(=O)NCc2ccccn2)cc1`: the fluorescence ratio to DMSO is 98%.

Consider `Cc1cccc(C)c1NC(=O)COC(=O)c1c(C)nn(-c2ccccc2)c1C`, for which the fluorescence ratio to DMSO is 100%.

In the case of `COC(=O)C(=Nc1ccccc1)/C(C(=O)C(=O)N(C)c1ccccc1)=C(\O)c1ccc(Cl)cc1`, the fluorescence ratio to DMSO was 94%.

Take `O=S1(=O)CC(N2CCN(Cc3ccccc3F)CC2)CN1Cc1cn(Cc2cccc(C(F)(F)F)c2)nn1` (stereo unspecified): the fluorescence ratio to DMSO is 96%.

Regarding `O=C(Cc1ccc([N+](=O)[O-])cc1)NCCS(=O)(=O)N1CCN(c2ccccc2)CC1`, the fluorescence ratio to DMSO was 107%.

Regarding `O=C(Nc1cc(=O)[nH]c2ncnn12)c1ccccc1Cl`, the fluorescence ratio to DMSO is 101%.

With `CC1(C)O[C@H]2CC(=O)OCC23[C@H]2CC[C@@]4(C)[C@H](c5ccoc5)OC(=O)[C@H]5O[C@]54[C@]2(C)C(=O)C[C@@H]13` (stereo partly specified), the fluorescence ratio to DMSO was 100%.

For `O=C(Nn1cnc2ccccc2c1=O)c1ccc([N+](=O)[O-])cc1Cl`, the fluorescence ratio to DMSO is 98%.

As for `CC(C)(C)Cc1c(C2CCCCC2)nc2ccc(Br)cn12`, the fluorescence ratio to DMSO is 101%.

Take `CCCCN(C(=O)CSCC(=O)Nc1ccc(OC)cc1)c1c(N)n(CCC)c(=O)[nH]c1=O`: the fluorescence ratio to DMSO was 99%.

On to `Cc1cccc(OCCNC(=O)CSc2ccc(C(F)(F)F)cc2[N+](=O)[O-])c1`, for which the fluorescence ratio to DMSO is 98%.

With `CCN(CC(=O)Nc1ccc(NC(C)=O)cc1)C(=O)C1CC(=O)N(c2ccc3c(c2)OCCO3)C1` (stereo unspecified), the fluorescence ratio to DMSO is 91%.

In the case of `CCCNS(=O)(=O)c1ccc2c(c1)CCCN2C(C)=O`, the fluorescence ratio to DMSO is 75%.

For the compound `O=C(Cn1cnc2ccccc2c1=O)NNC(=O)c1ccccc1F`, the fluorescence ratio to DMSO was 97%.

As to `COc1ccc(CCNS(=O)(=O)c2ccc(F)cc2)cc1OC`, the fluorescence ratio to DMSO was 62% (active).

Turning to `CCOC(=O)c1ccc(-n2c(C)nc3c(cnn3-c3ccccc3C)c2=O)cc1`, the fluorescence ratio to DMSO is 100%.

For the compound `O=C(COc1ccc(-n2cnnn2)cc1)Nc1ccccc1Cl`, the fluorescence ratio to DMSO is 73% (active).

Turning to `COC(=O)Cc1nc2c(N)nc(N)nc2[nH]c1=O`, the fluorescence ratio to DMSO was 97%.

Consider `C[C@]12CCC(=O)C=C1C=CC1C2CC[C@@]2(C)C1CC[C@@]21CCC(=O)O1` (stereo partly specified), for which the fluorescence ratio to DMSO was 98%.

Take `Cc1ccc(S(=O)(=O)N2C[C@@H]3CCCC[C@@H]3[C@@H](C)[C@H]2c2cn(Cc3ccccc3)c3ccc(F)cc23)cc1`: the fluorescence ratio to DMSO is 97%.

Turning to `CC1CCN(C(=O)CSc2nnc(-c3ccco3)n2N)CC1`, the fluorescence ratio to DMSO is 95%.

Consider `COc1cc2[nH]c(=S)n(Cc3ccc(F)cc3)c(=O)c2cc1OC`, for which the fluorescence ratio to DMSO was 72% (active).

`COc1ccc(CNC(=O)COC(=O)c2c(C)nn(-c3ccccc3)c2C)cc1OC`: the fluorescence ratio to DMSO is 98%.

As to `COc1ccc(CCNC(=O)CN(c2ccccc2)S(C)(=O)=O)cc1OC`, the fluorescence ratio to DMSO is 95%.

In the case of `COc1cc([N+](=O)[O-])ccc1NC(=S)N1CCN(c2ccccn2)CC1`, the fluorescence ratio to DMSO is 98%.

For the compound `CN(CC(=O)Nc1ccc(F)cc1)CC(=O)Nc1ccc(Cl)c(S(=O)(=O)N2CCOCC2)c1`, the fluorescence ratio to DMSO was 100%.

On to `COc1ccc(CNC(=O)CN2C(=O)NC3(CCCc4sccc43)C2=O)cc1` (stereo unspecified), for which the fluorescence ratio to DMSO is 93%.

As for `Cc1cc(C)cc(NC(=O)NCc2ccccn2)c1`, the fluorescence ratio to DMSO is 58% (active).

Regarding `CC1CCN(C(NC(=O)c2ccco2)C(=O)c2ccccc2)CC1` (stereo unspecified), the fluorescence ratio to DMSO was 99%.

`COc1ccc(/C=C(\NC(=O)c2ccc(OCC(C)C)cc2)C(=O)OCc2ccco2)cc1`: the fluorescence ratio to DMSO is 100%.

On to `COC(=O)c1cc(NC(=O)CN2CCC(C(N)=O)(N3CCCCC3)CC2)cc(C(=O)OC)c1`, for which the fluorescence ratio to DMSO was 104%.

Take `CC(Oc1ccccc1)C(=O)NN1Cc2ccccc2C1=N` (stereo unspecified): the fluorescence ratio to DMSO was 99%.

Source of the values: PubChem BioAssay AID602162 (NMMLSC, 2011).
